PubChem BioAssay (Tox21)
Values without a mark were called inactive. Inconclusive results are not listed. Where a call stands in place of a potency, no number is given. Activity calls are given as the source filed them. Unless noted, calls follow the shape of the dose curve; as a rule, active = well fitted curve in the direction sought with a large enough effect in the repeat runs; inconclusive = weak or mixed curves; inactive = no such curve, though single readings can be large; an effect the other way counts as inactive or inconclusive.

Legend:
[1] = A CellTox Green Cytotoxicity Assay to monitor cytotoxicity in HepG2 cells - 8 hour (AID 1224890); also: nearly all actives have a fitted effect of over 45% in size; also: potency is read from the fitted curve at half-maximal effect
Procedure, shortened: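 Fluorescent DNA-binding dye, 600 HepG2 cells/well, 5 h preincubation then compound in DMSO; same plates read at 0–40 h, 37 C.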

[2] = qHTS assay to identify small molecule antagonists of the estrogen receptor alpha (ER-alpha) signaling pathway using the BG1 cell line in the presence of 0.1 nM 17-beta-estradiol - cell viability counter screen (AID 1259241); also: nearly all actives have a fitted effect of over 40% in size
Procedure, shortened: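 Following 5 days in phenol red-free medium with charcoal-stripped serum, VM7Luc4E2 cells received test compounds alongside 0.1 nM 17beta-estradiol (final) at 37C for 22 hr. Live cells were then quantified via protease-substrate fluorescence.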

[3] = qHTS assay to identify small molecule antagonists of the androgen receptor (AR) signaling pathway using the MDA cell line in the presence of 0.5 nM R1881 - cell viability counter screen (AID 1259242); also: nearly all actives have a fitted effect of over 45% in size
Procedure, shortened: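 Human breast carcinoma MDA-kb2 cells, cultured without CO2, receive compounds alongside 0.5 nM (final) R1881 agonist. After 16 hr at 37C, viability is taken as live-cell protease signal.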

[4] = biological target: Androgen receptor (Homo sapiens) (UniProt P10275); experiment: qHTS assay to identify small molecule antagonists of the androgen receptor (AR) signaling pathway using the MDA cell line in the presence of 0.5 nM R1881 (AID 1259243); also: nearly all actives have a fitted effect of over 50% in size
Chain of Androgen receptor (Homo sapiens) (P10275 whole entry, looked up): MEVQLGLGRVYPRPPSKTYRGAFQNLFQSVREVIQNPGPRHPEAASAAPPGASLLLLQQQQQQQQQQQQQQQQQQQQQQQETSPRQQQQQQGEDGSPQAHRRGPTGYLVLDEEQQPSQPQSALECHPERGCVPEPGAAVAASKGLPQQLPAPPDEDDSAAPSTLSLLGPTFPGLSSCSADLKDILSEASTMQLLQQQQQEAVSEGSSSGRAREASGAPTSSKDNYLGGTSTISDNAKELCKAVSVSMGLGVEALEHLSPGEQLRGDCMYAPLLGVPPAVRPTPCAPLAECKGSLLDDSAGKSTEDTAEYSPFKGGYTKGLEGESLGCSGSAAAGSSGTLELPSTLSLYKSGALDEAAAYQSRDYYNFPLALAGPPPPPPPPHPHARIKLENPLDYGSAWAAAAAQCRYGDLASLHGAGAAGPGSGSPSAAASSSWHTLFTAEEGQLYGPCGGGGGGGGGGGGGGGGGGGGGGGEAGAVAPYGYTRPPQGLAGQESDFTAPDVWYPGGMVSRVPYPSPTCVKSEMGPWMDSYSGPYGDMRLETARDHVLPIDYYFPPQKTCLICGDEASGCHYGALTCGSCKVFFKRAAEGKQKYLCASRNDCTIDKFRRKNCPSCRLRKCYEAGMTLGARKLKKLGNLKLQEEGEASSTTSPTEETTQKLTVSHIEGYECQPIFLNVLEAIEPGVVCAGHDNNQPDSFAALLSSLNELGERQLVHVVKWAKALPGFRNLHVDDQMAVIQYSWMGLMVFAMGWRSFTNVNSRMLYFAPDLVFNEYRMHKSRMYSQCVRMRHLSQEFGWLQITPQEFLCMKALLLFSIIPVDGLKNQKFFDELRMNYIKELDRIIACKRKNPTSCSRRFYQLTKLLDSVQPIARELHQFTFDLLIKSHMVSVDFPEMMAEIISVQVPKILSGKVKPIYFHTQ
Procedure, shortened: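 Cells: MDA-kb2 (MMTV-luc). Stimulus: 0.5 nM R1881. Time: 16 hr, 37C, no CO2. Detection: ONE-Glo luminescence after 30 min at RT.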

[5] = biological target: Estrogen receptor (Homo sapiens) (UniProt P03372); experiment: qHTS assay to identify small molecule antagonists of the estrogen receptor alpha (ER-alpha) signaling pathway using the BG1 cell line in the presence of 0.1 nM 17-beta-estradiol (AID 1259244); also: nearly all actives have a fitted effect of over 50% in size
Chain of Estrogen receptor (Homo sapiens) (P03372 whole entry, looked up): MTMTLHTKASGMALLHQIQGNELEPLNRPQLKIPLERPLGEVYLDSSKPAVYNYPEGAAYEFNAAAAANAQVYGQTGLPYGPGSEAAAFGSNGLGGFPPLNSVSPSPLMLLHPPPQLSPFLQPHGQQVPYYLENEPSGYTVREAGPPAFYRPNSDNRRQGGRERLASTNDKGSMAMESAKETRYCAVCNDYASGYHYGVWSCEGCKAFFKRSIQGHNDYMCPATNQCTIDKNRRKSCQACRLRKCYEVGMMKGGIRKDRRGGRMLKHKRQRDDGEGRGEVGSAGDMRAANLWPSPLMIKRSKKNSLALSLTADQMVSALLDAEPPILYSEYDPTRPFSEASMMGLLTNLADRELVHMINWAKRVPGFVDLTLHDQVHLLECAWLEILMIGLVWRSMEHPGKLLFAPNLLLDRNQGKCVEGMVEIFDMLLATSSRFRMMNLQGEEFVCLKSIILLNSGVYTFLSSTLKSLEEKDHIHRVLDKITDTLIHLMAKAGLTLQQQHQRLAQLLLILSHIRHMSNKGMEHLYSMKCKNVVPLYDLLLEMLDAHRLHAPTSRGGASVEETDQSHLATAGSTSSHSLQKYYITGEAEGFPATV
Procedure, shortened: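 Seeding of stripped-serum-adapted VM7Luc4E2 cells, 24 h attachment, compound transfer, then 0.1 nM final 17beta-estradiol; after 22 h incubation, ONE-Glo reagent and luminescence reading.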

[6] = qHTS assay to identify small molecule HDAC inhibitors (AID 1259364); also: potency is read from the fitted curve at half-maximal effect;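 also: wild-type HCT-116 cells with endogenous class I/II HDAC activity; nearly all actives have a fitted effect of over 45% in size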
Procedure, shortened: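 After a 2 hr compound incubation (37C, 5% CO2), HCT-116 cells seeded at 1,500/well the day before received HDAC-Glo reagent; signal read as luminescence after 30 min at room temperature.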

[7] = qHTS assay to identify small molecule HDAC inhibitors - cell viability counter screen (AID 1259365); also: series mostly up to about 92 µM; nearly all actives have a fitted effect of over 50% in size
Procedure, shortened: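 HCT-116 wild-type, overnight attachment; 2hr drug exposure, 37C; CellTiter-Glo luminescent ATP readout after 30min RT.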

[8] = qHTS assay to identify small molecule agonists of the sonic hedgehog signaling (Shh) pathway - cell viability counter screen (AID 1259366); also: nearly all actives have a fitted effect of over 50% in size
Procedure, shortened: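 Compounds in DMSO were pin-transferred onto 3T3 Gli1-Luc cells that had settled 4hr; plates then stood 24hr at 37C and 5% CO2. One hour before the end, CellTiter-Fluor was added and fluorescence recorded.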

[9] = qHTS assay to identify small molecule antagonists of the sonic hedgehog signaling (Shh) pathway - cell viability counter screen (AID 1259367); also: nearly all actives have a fitted effect of over 55% in size
Procedure, shortened: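 Viability was read by CellTiter-Fluor fluorescence in the same wells, reagent added 23 hr into compound treatment and incubated 1 hr at 37C. The 3T3 Gli1-Luc reporter cells (2,000/well) received conditioned medium after compound and ran 24 hr.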

[10] = qHTS assay to identify small molecule agonists of the sonic hedgehog signaling (Shh) pathway (AID 1259368; calls by dose curve;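 also: NIH/3T3-derived 3T3Gli1-Luc cells carrying a stable Gli1-driven firefly luciferase reporter; series mostly up to about 92 µM; nearly all actives have a fitted effect of over 15% in size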)
Procedure, shortened: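 Stable NIH/3T3 Gli1-Luc reporter clone; 24 hr cpd exposure after a 4 hr settling period; luminescence endpoint.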

[11] = qHTS assay to identify small molecule antagonists of the sonic hedgehog signaling (Shh) pathway (AID 1259369; calls by dose curve; also: nearly all actives have a fitted effect of over 45% in size)
Procedure, shortened: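 Gli1 transcriptional reporter (firefly Luc) in NIH/3T3 background, conditioned-medium activated. 24hr exposure, luminescence endpoint.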

[12] = biological target: Estrogen receptor beta (Homo sapiens) (UniProt Q92731); experiment: qHTS assay to identify small molecule agonists of the estrogen receptor beta (ER-beta) signaling pathway (AID 1259377; active = well fitted activation curve with a large enough effect in the signal ratio in the repeat runs, not every such curve was filed as active; the % refers to the signal ratio)
Chain of Estrogen receptor beta (Homo sapiens) (Q92731 whole entry, looked up): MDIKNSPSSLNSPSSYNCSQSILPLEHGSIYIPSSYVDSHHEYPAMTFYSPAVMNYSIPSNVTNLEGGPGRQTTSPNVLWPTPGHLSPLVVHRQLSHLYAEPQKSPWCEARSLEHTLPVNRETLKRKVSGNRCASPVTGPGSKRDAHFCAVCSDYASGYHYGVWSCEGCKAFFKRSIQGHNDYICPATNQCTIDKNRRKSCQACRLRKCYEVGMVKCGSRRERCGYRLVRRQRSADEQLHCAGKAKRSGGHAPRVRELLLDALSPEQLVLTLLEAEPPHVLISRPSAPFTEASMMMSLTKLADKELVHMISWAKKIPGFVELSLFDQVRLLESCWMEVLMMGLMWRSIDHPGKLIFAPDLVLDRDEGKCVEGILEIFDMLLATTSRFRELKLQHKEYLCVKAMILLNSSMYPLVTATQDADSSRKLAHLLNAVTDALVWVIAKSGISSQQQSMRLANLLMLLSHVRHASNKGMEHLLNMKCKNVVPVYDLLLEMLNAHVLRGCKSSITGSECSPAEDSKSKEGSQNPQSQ
Procedure, shortened: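 qHTS in ER-beta-UAS-bla HEK293T cells: 6 hr settling, then 16 hr compound at 37C, then LiveBLAzer substrate 2 h at RT before fluorescence reading.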

[13] = biological target: Estrogen receptor beta (Homo sapiens) (UniProt Q92731); experiment: qHTS assay to identify small molecule antagonists of the estrogen receptor beta (ER-beta) signaling pathway (AID 1259378; active = well fitted inhibition curve with a large enough effect in the signal ratio in the repeat runs, not every such curve was filed as active; the % refers to the signal ratio)
Procedure, shortened: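 Antagonist mode: compounds added to beta-lactamase reporter HEK293T ER-beta-UAS cells stimulated with E2 (1nM final), 16 hr at 37C. LiveBLAzer B/G FRET substrate, 2 hours room temperature, fluorescence read-out.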

[14] = qHTS assay to identify small molecule agonists of the androgen receptor (AR) signaling pathway in the presence of an antagonist - cell viability counter screen (AID 1259379);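 also: MDA-kb2 human breast cancer cells carrying an MMTV luciferase reporter; series mostly up to about 92 µM; nearly all actives have a fitted effect of over 25% in size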
Procedure, shortened: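 Counter screen for cell viability run in parallel with the AR agonist-mode luciferase assay. MDA-kb2 cells were co-treated with nilutamide (3.0uM final) and compounds, then incubated 16 hr at 37C, and CellTiter-Fluor fluorescence was measured.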

[15] = qHTS assay to identify small molecule agonists of the estrogen receptor beta (ER-beta) signaling pathway - cell viability counter screen (AID 1259380); also: nearly all actives have a fitted effect of over 30% in size; also: potency is read from the fitted curve at half-maximal effect
Procedure, shortened: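 In this qHTS counter screen, HEK293T cells carrying an ER-beta/UAS beta-lactamase reporter, grown in 2% charcoal-stripped FBS, received compound for 16 hr; ATP-based CellTiter-Glo luminescence was then read after 30 min at room temperature.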

[16] = biological target: Androgen receptor (Homo sapiens) (UniProt P10275); experiment: qHTS assay to identify small molecule agonists of the androgen receptor (AR) signaling pathway in the presence of an antagonist (AID 1259381; calls by dose curve; also: nearly all actives have a fitted effect of over 15% in size)
Procedure, shortened: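 AR antagonist background: nilutamide 3.0uM final. Cell line: MDA-kb2, MMTV-driven luciferase, responsive to both AR and GR. Exposure 16hr, 37C, no CO2; ONE-Glo luminescence.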

[17] = qHTS assay to identify small molecule antagonists of the estrogen receptor beta (ER-beta) signaling pathway - cell viability counter screen (AID 1259382);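 also: HEK293T cells carrying ER-beta-UAS-bla reporter stimulated with estradiol; series mostly up to about 92 µM; nearly all actives have a fitted effect of over 55% in size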
Procedure, shortened: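 HEK293T ER-beta-UAS-bla, 2% charcoal-stripped FBS; compounds + 1nM E2 16 hr 37C; CellTiter-Glo luminescence, 30 min RT.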

[18] = biological target: Estrogen receptor (Homo sapiens) (UniProt P03372); experiment: qHTS assay to identify small molecule agonists of the estrogen receptor alpha (ER-alpha) signaling pathway in the presence of an antagonist (AID 1259383; calls by dose curve; also: top concentration of the series differs between compounds; nearly all actives have a fitted effect of over 15% in size)
Procedure, shortened: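 ER-alpha agonism measured under antagonist challenge: 10.0nM ICI-182,780 (final) plus compound, 15 concentrations, 22hr, VM7Luc4E2 ERE-luciferase cells. Read by luminescence.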

[19] = qHTS assay to identify small molecule agonists or antagonists of the thyroid stimulating hormone receptor (TSHR) signaling pathway - wild type cell line counter screen (AID 1259384; calls by dose curve)
Procedure, shortened: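 Counter screen in untransfected Hek293: compounds (15-point titration, triplicate) plus phosphodiesterase inhibitor Ro20-1724 added after 18 h plating; 30 min RT. Intracellular cAMP via competitive d2/cryptate immunoassay, 1 h incubation.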

[20] = qHTS assay to identify small molecule phospholipidosis (PLD) inducers (AID 1259344; active = well fitted curve in the direction sought with a large enough effect; an effect the other way counts as inactive or inconclusive)
Procedure, shortened: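 Phospholipid accumulation was scored by imaging: fixed, Hoechst-counterstained HepG2 cells stained with LipidTOX Red after 24 h compound exposure at 37 C. Read-outs were pit count and pit intensity per well or per cell, with amiodarone and DMSO controls.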

Row | Structure (SMILES) | Potency [1] | Potency [2] | Potency [3] | Potency [4] | Potency [5] | Potency [6] | outcome [7] | Potency [8] | Potency [9] | Potency [10] | Potency [11] | Potency [12] | Potency [13] | Potency [14] | Potency [15] | Potency [16] | Potency [17] | Potency [18] | outcome [19] | Potency [20]
1 | Cc1nc(C)c(C)nc1C | inactive | inactive | inactive | inactive | inactive | inactive | inactive | inactive | inactive | inactive | inactive | inactive | inactive | inactive | inactive | inactive | inactive | inactive | inactive | 
2 | CCCCCCCCCCCCSCCOCCO | inactive | inactive | inactive |  | inactive | inactive | inactive | inactive | inactive | inactive | inactive | inactive |  | inactive | inactive |  | inactive | inactive | inactive | inactive
3 | CCC(C(=O)O)c1ccc(N2Cc3ccccc3C2=O)cc1 (configuration not stated) | inactive | inactive | inactive | inactive | inactive | 2.66 µM (active) | inactive | inactive | inactive | inactive | inactive |  |  | inactive | inactive | inactive | inactive | inactive |  | 
4 | O=C(O)c1cc(C(=O)O)c(C(=O)O)cc1C(=O)O | inactive | inactive | inactive | inactive | inactive | inactive | inactive | inactive | inactive | inactive | inactive | inactive | inactive | inactive | inactive | inactive | inactive | inactive |  | 
5 | CCCCCCCCCCCCCCCCC(=O)O | inactive | inactive | inactive | inactive |  | inactive | inactive | inactive |  | inactive | inactive | inactive | inactive | inactive | inactive | inactive | inactive |  | inactive | 
6 | CCCCCCCCCCCCCCCCN | 21.3 µM (active) | inactive | inactive |  | inactive | inactive | inactive | inactive | inactive | inactive | inactive |  |  | inactive | inactive |  | inactive | inactive | inactive | inactive
7 | Cc1cc(SC2=C(O)C[C@@](CCc3ccc(N)cc3)(C(C)C)OC2=O)c(C(C)(C)C)cc1CO | inactive | inactive | inactive | inactive |  | inactive | inactive | inactive | inactive | inactive | inactive |  |  | inactive | inactive | inactive | inactive |  | inactive | 
8 | CC1(COc2ccc(CC3SC(=O)NC3=O)cc2)CCCCC1 (configuration not stated) | inactive | inactive | inactive |  | inactive | inactive | inactive | inactive |  | inactive | inactive |  |  | inactive | 10.6 µM (active) |  | inactive | inactive | inactive | inactive
